The whole screen tested about 340,000 compounds, of which about 6,900 (2%) were called active. This is one part of a sample in which actives are shown more often than they occur. Cut-off read from the data, not from the text of the source: active = inhibition above about 30%; inactive = below that, where a call was filed.

D(2) dopamine receptor (Homo sapiens), sequence (P14416 whole entry, looked up): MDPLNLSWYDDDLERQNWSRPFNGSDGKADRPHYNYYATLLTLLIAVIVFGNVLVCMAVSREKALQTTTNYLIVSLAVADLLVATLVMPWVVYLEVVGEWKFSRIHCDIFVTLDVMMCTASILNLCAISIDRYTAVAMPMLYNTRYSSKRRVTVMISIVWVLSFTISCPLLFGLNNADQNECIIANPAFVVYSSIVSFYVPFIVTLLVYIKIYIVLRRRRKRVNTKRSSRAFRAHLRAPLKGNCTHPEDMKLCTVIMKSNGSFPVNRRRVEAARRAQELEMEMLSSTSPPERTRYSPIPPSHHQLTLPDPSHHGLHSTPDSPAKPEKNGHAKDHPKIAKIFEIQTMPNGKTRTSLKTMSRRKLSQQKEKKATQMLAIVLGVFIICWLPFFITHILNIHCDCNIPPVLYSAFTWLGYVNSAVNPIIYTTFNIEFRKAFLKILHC

For the experiment, the target named is D(2) dopamine receptor (Homo sapiens) (UniProt P14416). Description: HTS Assay for Allosteric Antagonists of the Human D2 Dopamine Receptor: Primary Screen for Antagonists. Note: 0% is about no effect. The following applies: HEK293 TREx D2 cells, calcium flux, dopamine EC80; at 10 µM; stronger effect = higher value. The source says:
NIH Chemical Genomics Center [NCGC] NIH Molecular Libraries Probe Centers Network [MLPCN] MLPCN Grant: NS064831-01 Assay Submitter (PI): David Sibley Dopamine receptors (DARs) are involved in the etiology and/or therapy of a number of neuropsychiatric and endocrine disorders. For instance, all receptor-based antiparkinsonian drugs work via stimulating the D2 DAR subtype whereas all FDA-approved antipsychotic agents are antagonists of this receptor. […] There are three different types of allosteric modulators that we are seeking, two of which will stimulate or augment receptor signaling, allosteric agonists and potentiators, while the third, allosteric antagonists, will attenuate receptor signaling. The present primary screening assay measures compound antagonism after an EC80 addition of dopamine by tracking calcium flux in a […], inducible Hek293 Trex D2 cell line.
Freshly passaged cells are plated in 1536 well black, clear bottom plates at a density of 4000 cells/well in 3 ul of complete media containing 1x tetracycline inducer. After an overnight incubation at 30 C in 5% CO2, cells are loaded with 2 ul of the no wash Calcium Assay Kit (ABD Bioquest) and incubated at room temperature for 30 to 90 minutes. Agonist read: A 10 cycle (1 second/cycle) baseline measurement is taken and then the FDSS online 1536 pintool delivers 23 nl of compound library (as well as dopamine controls) to the plate. The plate is measured for kinetically at 1 cycle/sec for 180 seconds. Following the 180 second read, 1 ul of an EC80 (negative modulation assay) is delivered by an onboard pipette head. Measurements are taken kinetically for an additional 180 seconds.
A general note: A change in cytosolic calcium serves as a functional read-out for many receptors and channels.
Take `Cc1ccc(CNC(=O)c2cccc3c2C(=O)c2ccc(N4CCC(C)CC4)cc2S3(=O)=O)cc1`: the inhibition is -2.45% (inactive).

Turning to `CCN(CC)CCNC(=O)c1cc(S(C)(=O)=O)ccc1OC`, the inhibition is 99% (active).

Turning to `COc1ccc(CCC(=O)N2CCN(S(=O)(=O)c3ccc(OC)cc3)CC2)cc1`, the inhibition was -16.3% (inactive).

For `O=C(CCc1ccccc1)NNC(=O)c1ccc(Br)cc1`, the inhibition is -5.25% (inactive).

In the case of `c1nc(COc2nsnc2N2CCOCC2)cs1`, the inhibition was 36.2% (active).

In the case of `O=C(Cc1cc(=O)[nH][nH]1)N/N=C/c1ccccc1[N+](=O)[O-]`, the inhibition was 11.1% (inactive).

As to `CCn1cc(C(=O)NCc2ccc3c(c2)OCO3)c2cc(OC)c(OC)cc2c1=O`, the inhibition was -9.78% (inactive).

As to `CC1CCCN(CC(=O)Nc2cc(Cl)ccc2Oc2ccccc2)C1` (centres undefined), the inhibition is -9.74% (inactive).

Regarding `Cc1cc(NC(=O)CCC2COc3ccccc3O2)no1` (centres undefined), the inhibition is 16.6% (inactive).

With `O=C(CNS(=O)(=O)c1ccc2ccccc2c1)Nc1ccc(F)c(F)c1F`, the inhibition is 6.19% (inactive).

On to `COc1ccccc1C(=O)NC(CCSC)C(=O)N1CCN(C/C=C/c2ccccc2)CC1` (centres undefined), for which the inhibition was 3.22% (inactive).

On to `CCOC(=O)CN(Cc1ccc(OC)c(OC)c1)S(=O)(=O)c1ccc(OC)cc1`, for which the inhibition was -14% (inactive).

Regarding `CC(C(=O)Nc1ccc(S(=O)(=O)N2CCCC2)cc1)N(C)Cc1ccc(F)cc1` (centres undefined), the inhibition is -65.3% (inactive).

For `CCCCCOC(=O)NCCOC(=O)Nc1ccc(C(=O)OCC)cc1`, the inhibition was 33% (active).

In the case of `O=C(CSc1nc(C2CC2)nc2ccccc12)Nc1ccc2c(c1)OCCO2`, the inhibition was 4.27% (inactive).

In the case of `O=C(CCCN1C(=O)/C(=C\c2ccccc2)SC1=S)Nc1ccccc1O`, the inhibition is -8.37% (inactive).

With `COc1ccccc1-c1sc2ccccc2c1-c1ccc(Br)nc1`, the inhibition was 7.5% (inactive).

With `COc1cccc(C2=CC(=O)C[C@H](c3ccc(F)cc3)C2)c1OC`, the inhibition was 2.64% (inactive).

On to `COc1cccc(CNS(=O)(=O)c2ccc3c(c2)CC(C)N3C(C)=O)c1` (centres undefined), for which the inhibition was -5.54% (inactive).

Regarding `O=C1COc2ccc(C(=O)CSc3ccc(Br)cc3)cc2N1`, the inhibition is 11.8% (inactive).

Regarding `CCCCSc1[nH]c(=O)c(C(=O)OCC)cc1C#N`, the inhibition was 30.2% (active).

For `CCS(=O)(=O)N1CCC(N2CCN(c3ccccc3)CC2)CC1`, the inhibition is 73.1% (active).

Consider `COc1ccc(NC(=O)CSc2nnc(C3CC3)n2C)cc1S(=O)(=O)N1CCCCC1`, for which the inhibition is -7.07% (inactive).

For `CCN(CC(=O)Nc1cc(Cl)ccc1C)C(=O)CSCc1ccc(C)cc1`, the inhibition was -3.18% (inactive).

Turning to `Nn1c(SCC(=O)Nc2nccs2)nnc1-c1ccco1`, the inhibition is 3.93% (inactive).

Turning to `Cc1ccc2nc(Nc3ccccc3)cc(C)c2c1`, the inhibition was -16.8% (inactive).

With `CC(C)CCN1CCN(Cc2cn[nH]c2C2CCCCC2)CC1CCO` (centres undefined), the inhibition was 56.2% (active).

As to `N#Cc1ccc(C(c2nnnn2CCc2ccccc2)N2CCCCCC2)cc1` (centres undefined), the inhibition was -12.6% (inactive).

For the compound `Cc1ccccc1C(OCC(O)CN1CCCCC1CCO)c1ccccc1` (centres undefined), the inhibition was -4.51% (inactive).

Take `CCOc1ccc(NC(=O)Nc2ccc(N(C)C(C)=O)cc2)cc1`: the inhibition was 31.6% (active).

As for `CCN(CC(=O)Nc1cc(Cl)ccc1C)C(=O)Cn1c(=O)cnc2ccccc21`, the inhibition is 17.9% (inactive).

Regarding `O=C(CSc1nnc(CN2CCCC2)n1-c1ccc(F)cc1)c1ccc2c(c1)OCO2`, the inhibition is 8.14% (inactive).

For the compound `CC1CC(C)CN(C(=O)COC(=O)c2ccc3ncsc3c2)C1` (centres undefined), the inhibition was -13.9% (inactive).

Regarding `Cc1cc(=O)oc2cc(OCCC[n+]3ccccc3)ccc12`, the inhibition is 13.4% (inactive).

Take `CCOC(=O)c1sc2nc(CSc3ccccc3)[nH]c(=O)c2c1C`: the inhibition was 20.4% (inactive).

Turning to `COc1ccc(S(=O)(=O)NCC(c2ccc(C)cc2)N2CCN(C)CC2)cc1OC` (centres undefined), the inhibition was -15.8% (inactive).

With `CN(Cc1cccs1)C(=O)CN1C(=O)c2ccccc2S1(=O)=O`, the inhibition is -30.6% (inactive).

For `CCOc1ccc(NC(=O)CN(C)C(=O)Cn2c(=O)cnc3ccccc32)cc1OCC`, the inhibition was 6.33% (inactive).

`O=C1c2oc3ccc(Br)cc3c(=O)c2C(c2cccc(F)c2)N1CCO` (centres undefined): the inhibition is 24.1% (inactive).

For the compound `CCOC(=O)c1c(C)[nH]c(C2=NNC(=NC(C)COC)SC2)c1C` (centres undefined), the inhibition is 36% (active).

With `CCOC(=O)C1(CC2CCCCO2)CCN(Cc2nc(-c3cccs3)oc2C)CC1` (centres undefined), the inhibition is 69.3% (active).

`O=C(O)COc1nsnc1N1CCOCC1`: the inhibition was -6.01% (inactive).

On to `CN(C)CCNC(=O)Cc1ccc([N+](=O)[O-])cc1`, for which the inhibition was -7.39% (inactive).

`CC(C)N(C(=O)CN1CCN(S(=O)(=O)c2ccc(Br)s2)CC1)C(C)C`: the inhibition is -1.58% (inactive).

On to `Cn1c(-c2ccc(F)cc2)cc2onc(-c3ccccc3Cl)c2c1=O`, for which the inhibition was 8.07% (inactive).

For the compound `Cc1ccc(C(=O)NNC(=O)c2ccc3c(c2)OCCO3)cc1`, the inhibition was 20.3% (inactive).

On to `Cc1cccc(C(=O)NCc2nnc(SC(C)C(=O)Nc3nnc(C)s3)n2C)c1` (centres undefined), for which the inhibition is 8.11% (inactive).

Regarding `O=S(=O)(c1ccccc1)N(CC(O)CN1CCCCC1)c1ccccc1` (centres undefined), the inhibition is -13.9% (inactive).

In the case of `CN(CC(=O)NCCc1ccc(F)cc1)CC(=O)Nc1ccc(F)c(F)c1F`, the inhibition is -4.31% (inactive).

As to `CCCc1cc(=O)[nH]c(SCC(=O)N2CCN(S(=O)(=O)c3ccc(C)cc3C)CC2)n1`, the inhibition is 40.9% (active).

As to `O=C(CN1C(=O)NC2(CCOc3ccccc32)C1=O)NCc1ccc(F)cc1` (centres undefined), the inhibition is 26.3% (inactive).

`CS(=O)(=O)N(CC(=O)N1CCCC1)Cc1ccccc1`: the inhibition was 47.1% (active).

In the case of `CCN(CC)c1ccc(NC(=O)CN2C(=O)NC3(CCc4ccccc43)C2=O)cc1` (centres undefined), the inhibition is 2.26% (inactive).

Consider `Cc1cc(CNC(=O)c2cccc([N+](=O)[O-])c2)c2ccccc2n1`, for which the inhibition is 49.1% (active).

On to `COc1ccccc1OCCNC(=O)C(CCSC)NC(=O)COc1ccccc1` (centres undefined), for which the inhibition is 0.971% (inactive).

For `O=C(NNC(=O)c1cc(S(=O)(=O)N2CCCCC2)ccc1Cl)c1ccccc1O`, the inhibition is 9.25% (inactive).

On to `Cc1cccc(OCC(=O)Nc2ccc(C(=O)O)cc2NC(=O)COc2cccc(C)c2)c1`, for which the inhibition is -10.4% (inactive).

With `Cc1ccc(NC(=O)c2cccc(S(=O)(=O)N3CCCc4ccccc43)c2)nc1`, the inhibition is 7.09% (inactive).

For `Cc1cccc(C(=O)OC(C)CN2CCCC2)c1` (centres undefined), the inhibition was -14% (inactive).

By inhibition is commonly meant the relative decrease from the control value, in per cent.
